In the supplement of paper PMC10849652 one finds log2 fold change data, which are given here for 39 targets.

Of roughly 7,900 targets only a part is listed; those with a hit were picked by preference. About 0.6% of all pairs of compound and target were hits. A number with no mark means an inactive call.

Sequence of UniProt Q96PU5 (Q96PU5 whole entry, looked up): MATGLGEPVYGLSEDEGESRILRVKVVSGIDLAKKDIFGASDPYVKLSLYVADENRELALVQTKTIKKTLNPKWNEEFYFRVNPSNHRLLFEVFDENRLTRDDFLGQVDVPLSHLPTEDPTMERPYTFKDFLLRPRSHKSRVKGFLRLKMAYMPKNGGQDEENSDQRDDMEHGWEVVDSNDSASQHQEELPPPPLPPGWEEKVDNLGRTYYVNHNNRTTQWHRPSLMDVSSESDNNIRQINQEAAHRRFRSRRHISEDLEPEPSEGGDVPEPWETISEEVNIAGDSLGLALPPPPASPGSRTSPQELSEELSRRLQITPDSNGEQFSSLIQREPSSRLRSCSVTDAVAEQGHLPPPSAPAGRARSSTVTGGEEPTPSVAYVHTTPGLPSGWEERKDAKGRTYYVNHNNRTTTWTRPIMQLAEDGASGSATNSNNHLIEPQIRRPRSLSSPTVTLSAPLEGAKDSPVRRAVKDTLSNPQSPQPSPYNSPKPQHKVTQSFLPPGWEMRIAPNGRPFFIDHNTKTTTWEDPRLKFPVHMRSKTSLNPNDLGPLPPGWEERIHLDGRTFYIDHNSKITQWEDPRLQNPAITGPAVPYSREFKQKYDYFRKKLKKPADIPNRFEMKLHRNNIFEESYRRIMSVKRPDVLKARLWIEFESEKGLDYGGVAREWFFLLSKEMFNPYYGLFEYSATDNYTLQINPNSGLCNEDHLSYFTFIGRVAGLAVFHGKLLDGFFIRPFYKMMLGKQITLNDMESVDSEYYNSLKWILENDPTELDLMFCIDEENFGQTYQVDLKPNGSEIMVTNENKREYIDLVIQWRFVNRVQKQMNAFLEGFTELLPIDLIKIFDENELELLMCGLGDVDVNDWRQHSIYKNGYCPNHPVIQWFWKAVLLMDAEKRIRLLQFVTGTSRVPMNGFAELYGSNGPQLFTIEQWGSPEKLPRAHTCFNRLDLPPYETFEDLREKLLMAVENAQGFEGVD
Sequence of UniProt Q9UH92 (Q9UH92 whole entry, looked up): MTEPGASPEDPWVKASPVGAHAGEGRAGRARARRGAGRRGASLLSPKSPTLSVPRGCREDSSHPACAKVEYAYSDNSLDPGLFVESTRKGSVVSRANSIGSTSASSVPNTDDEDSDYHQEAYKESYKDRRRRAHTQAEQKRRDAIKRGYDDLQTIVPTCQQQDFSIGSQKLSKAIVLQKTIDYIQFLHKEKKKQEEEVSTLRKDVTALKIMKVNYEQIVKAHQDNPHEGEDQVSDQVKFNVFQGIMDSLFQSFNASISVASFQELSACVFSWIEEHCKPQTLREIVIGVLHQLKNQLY
Sequence of UniProt Q16621 (Q16621 whole entry, looked up): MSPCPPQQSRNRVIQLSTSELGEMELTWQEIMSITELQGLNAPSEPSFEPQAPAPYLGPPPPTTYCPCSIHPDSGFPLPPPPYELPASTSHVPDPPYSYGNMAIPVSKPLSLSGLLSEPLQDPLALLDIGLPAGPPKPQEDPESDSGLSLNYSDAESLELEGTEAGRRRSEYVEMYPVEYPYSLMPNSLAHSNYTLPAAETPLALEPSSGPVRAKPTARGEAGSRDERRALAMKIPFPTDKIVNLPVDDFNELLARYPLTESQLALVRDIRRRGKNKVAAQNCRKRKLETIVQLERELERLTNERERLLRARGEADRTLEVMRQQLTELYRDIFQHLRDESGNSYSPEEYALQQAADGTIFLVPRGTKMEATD
Sequence of UniProt Q14149 (Q14149 whole entry, looked up): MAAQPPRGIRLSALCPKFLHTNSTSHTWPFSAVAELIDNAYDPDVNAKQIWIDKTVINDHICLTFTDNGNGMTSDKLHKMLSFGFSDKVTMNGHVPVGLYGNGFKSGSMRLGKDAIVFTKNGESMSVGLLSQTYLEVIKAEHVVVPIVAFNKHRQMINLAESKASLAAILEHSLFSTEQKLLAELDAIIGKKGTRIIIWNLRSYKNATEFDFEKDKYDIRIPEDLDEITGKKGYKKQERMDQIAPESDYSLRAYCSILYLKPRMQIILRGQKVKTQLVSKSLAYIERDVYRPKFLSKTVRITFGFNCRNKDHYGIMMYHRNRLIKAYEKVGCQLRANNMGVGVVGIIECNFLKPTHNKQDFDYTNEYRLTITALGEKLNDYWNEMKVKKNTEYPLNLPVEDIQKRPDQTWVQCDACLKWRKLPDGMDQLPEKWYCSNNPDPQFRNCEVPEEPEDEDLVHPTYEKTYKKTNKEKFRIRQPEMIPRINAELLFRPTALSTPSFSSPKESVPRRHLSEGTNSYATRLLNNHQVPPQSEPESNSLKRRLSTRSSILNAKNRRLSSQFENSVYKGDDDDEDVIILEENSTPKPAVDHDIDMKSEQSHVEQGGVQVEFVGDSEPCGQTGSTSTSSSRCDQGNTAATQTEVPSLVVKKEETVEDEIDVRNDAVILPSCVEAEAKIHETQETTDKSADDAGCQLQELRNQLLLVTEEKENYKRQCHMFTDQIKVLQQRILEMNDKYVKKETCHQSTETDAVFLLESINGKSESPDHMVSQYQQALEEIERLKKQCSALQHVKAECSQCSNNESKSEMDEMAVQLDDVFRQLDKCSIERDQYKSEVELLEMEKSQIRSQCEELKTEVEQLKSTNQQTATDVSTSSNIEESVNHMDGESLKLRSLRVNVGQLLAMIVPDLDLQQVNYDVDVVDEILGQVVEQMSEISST
Sequence of UniProt Q96MF7 (Q96MF7 whole entry, looked up): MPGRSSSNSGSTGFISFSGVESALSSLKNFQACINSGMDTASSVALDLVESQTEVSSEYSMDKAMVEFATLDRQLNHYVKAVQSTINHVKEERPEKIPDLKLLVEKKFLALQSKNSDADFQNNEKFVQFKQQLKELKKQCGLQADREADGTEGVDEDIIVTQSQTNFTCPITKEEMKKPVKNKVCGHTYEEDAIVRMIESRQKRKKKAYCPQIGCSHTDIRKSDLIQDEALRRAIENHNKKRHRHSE
Sequence of UniProt Q9BUK6 (Q9BUK6 whole entry, looked up): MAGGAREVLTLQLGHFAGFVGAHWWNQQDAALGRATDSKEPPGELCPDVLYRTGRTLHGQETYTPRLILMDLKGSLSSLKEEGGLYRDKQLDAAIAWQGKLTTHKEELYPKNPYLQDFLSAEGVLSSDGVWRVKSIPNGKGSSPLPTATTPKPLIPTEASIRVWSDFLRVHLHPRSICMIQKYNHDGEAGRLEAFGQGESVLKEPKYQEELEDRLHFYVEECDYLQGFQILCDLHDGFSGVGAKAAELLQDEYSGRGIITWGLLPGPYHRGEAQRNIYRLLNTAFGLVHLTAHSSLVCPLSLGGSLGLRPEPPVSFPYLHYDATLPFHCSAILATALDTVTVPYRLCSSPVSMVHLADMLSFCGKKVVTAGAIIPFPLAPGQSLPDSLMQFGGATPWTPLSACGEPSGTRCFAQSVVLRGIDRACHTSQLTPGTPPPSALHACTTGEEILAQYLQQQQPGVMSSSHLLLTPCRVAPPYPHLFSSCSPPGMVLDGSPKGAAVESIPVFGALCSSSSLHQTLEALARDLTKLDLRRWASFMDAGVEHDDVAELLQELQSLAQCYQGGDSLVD
Sequence of UniProt O15118 (O15118 whole entry, looked up): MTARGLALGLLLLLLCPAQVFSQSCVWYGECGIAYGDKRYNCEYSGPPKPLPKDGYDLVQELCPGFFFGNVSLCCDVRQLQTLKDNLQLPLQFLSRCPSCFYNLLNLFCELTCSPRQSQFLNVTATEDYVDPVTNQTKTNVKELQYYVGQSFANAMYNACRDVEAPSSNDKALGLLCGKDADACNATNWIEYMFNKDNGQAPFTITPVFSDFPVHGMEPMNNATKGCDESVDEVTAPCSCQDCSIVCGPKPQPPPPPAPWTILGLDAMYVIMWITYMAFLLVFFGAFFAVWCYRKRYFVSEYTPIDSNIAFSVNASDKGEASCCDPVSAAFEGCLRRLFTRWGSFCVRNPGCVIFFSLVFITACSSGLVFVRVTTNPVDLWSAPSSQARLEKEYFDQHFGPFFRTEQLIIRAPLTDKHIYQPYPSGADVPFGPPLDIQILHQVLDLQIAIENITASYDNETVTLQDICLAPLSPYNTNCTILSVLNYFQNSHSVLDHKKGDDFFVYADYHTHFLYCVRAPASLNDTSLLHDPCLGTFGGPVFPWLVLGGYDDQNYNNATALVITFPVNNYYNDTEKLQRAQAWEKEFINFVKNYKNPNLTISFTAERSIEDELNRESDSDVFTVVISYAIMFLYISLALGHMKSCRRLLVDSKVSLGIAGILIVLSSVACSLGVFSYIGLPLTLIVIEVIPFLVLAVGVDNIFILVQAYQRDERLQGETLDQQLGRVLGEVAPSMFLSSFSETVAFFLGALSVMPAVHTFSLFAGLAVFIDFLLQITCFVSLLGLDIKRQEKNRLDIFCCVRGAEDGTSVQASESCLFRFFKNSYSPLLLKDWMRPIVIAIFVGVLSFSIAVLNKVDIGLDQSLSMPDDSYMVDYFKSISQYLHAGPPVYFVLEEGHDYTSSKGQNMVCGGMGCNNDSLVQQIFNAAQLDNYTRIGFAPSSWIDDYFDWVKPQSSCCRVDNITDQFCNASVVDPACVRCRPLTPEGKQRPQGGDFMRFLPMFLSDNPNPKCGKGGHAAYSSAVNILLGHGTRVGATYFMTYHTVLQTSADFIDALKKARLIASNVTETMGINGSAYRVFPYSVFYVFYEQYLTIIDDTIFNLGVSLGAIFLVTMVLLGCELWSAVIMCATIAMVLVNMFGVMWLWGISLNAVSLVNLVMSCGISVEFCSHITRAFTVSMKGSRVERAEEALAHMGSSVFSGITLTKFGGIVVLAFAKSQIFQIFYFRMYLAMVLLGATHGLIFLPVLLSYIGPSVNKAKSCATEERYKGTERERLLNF
Sequence of UniProt P51948 (P51948 whole entry, looked up): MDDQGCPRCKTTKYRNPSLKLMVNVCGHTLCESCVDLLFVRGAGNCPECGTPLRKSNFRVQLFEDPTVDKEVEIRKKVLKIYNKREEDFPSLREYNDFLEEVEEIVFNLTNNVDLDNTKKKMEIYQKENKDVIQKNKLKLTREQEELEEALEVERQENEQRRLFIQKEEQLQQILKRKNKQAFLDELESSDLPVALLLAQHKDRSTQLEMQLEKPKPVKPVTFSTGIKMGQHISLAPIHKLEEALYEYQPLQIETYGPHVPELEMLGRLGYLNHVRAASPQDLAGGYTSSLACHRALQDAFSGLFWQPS

Compound in one experiment: C1=CC2=C(C=CC(=C2)/C=C\3/C(=O)NC(=NCC4=CC=CS4)S3)N=C1
Nature of the experiment: log2 fold change, soluble protein after heating vs DMSO (PISA); higher = thermal stabilisation; K562 cells, 10 uM, 30 min; active = over 0.2 and 3.5 SD of the protein, either way, in both replicates (recomputed). The method, boiled down: (§1)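 Aliquots of K562 cells (2×10^6 cells/mL) treated with 10 μM compound for 30 min were heated for 3 min over 48°C-58°C. After pooling and extraction in PBS with 0.5% NP-40 at 4°C, soluble protein from a 21,000xg, 90 min spin was quantified by TMTpro 16plex LC-MS/MS with channel sums equalised. Thermal stability is expressed against control samples, from duplicates, as a log2 fold change.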
Consider MNAT1 (UniProt P51948), for which the log2 fold change is -0.012.

With NUDT1 (UniProt P36639), the log2 fold change is 0.

As to OGFR (UniProt Q9NZT2), the log2 fold change was 0.131.

Regarding MT-ND4 (UniProt P03905), the log2 fold change is -0.026.

MTFR1L (UniProt Q9H019): the log2 fold change was -0.001.

For the target MRPS15 (UniProt P82914), the log2 fold change is 0.069.

As to NCAPG (UniProt Q9BPX3), the log2 fold change is 0.005.

On to MITD1 (UniProt Q8WV92), for which the log2 fold change is 0.044.

NPC1 (UniProt O15118): the log2 fold change is -0.01.

For MRPS12 (UniProt O15235), the log2 fold change is -0.052.

Regarding MORC3 (UniProt Q14149), the log2 fold change was -0.024.

For the target NRDC isoform 2 (UniProt O43847), the log2 fold change was 0.021.

For the target NARS2 (UniProt Q96I59), the log2 fold change is -0.018.

Consider MSTO1 (UniProt Q9BUK6), for which the log2 fold change was -0.003.

Regarding NECTIN2 (UniProt Q92692), the log2 fold change is 0.002.

As to NEDD4L (UniProt Q96PU5), the log2 fold change was 0.016.

As for NA, A0A0B4J2A0, the log2 fold change is 0.037.

Take NUCKS1 (UniProt Q9H1E3): the log2 fold change was -0.052.

For MRPS9 (UniProt P82933), the log2 fold change was 0.019.

With NFYC (UniProt Q13952), the log2 fold change is 0.059.

As to MTMR14 (UniProt Q8NCE2), the log2 fold change was 0.002.

Turning to NSMCE2 (UniProt Q96MF7), the log2 fold change is 0.023.

For the target NOP53 (UniProt Q9NZM5), the log2 fold change is -0.298.

Take MRPL47 (UniProt Q9HD33): the log2 fold change is -0.002.

As for MRPL50 (UniProt Q8N5N7), the log2 fold change was -0.008.

As for NDUFA4 (UniProt O00483), the log2 fold change was 0.047.

As for NDUFS4 (UniProt O43181), the log2 fold change was -0.093.

As to MRPS16 (UniProt Q9Y3D3), the log2 fold change was 0.014.

For NAP1L1 (UniProt P55209), the log2 fold change is -0.048.

Regarding OXA1L (UniProt Q15070), the log2 fold change was 0.01.

Regarding MSH6 (UniProt P52701), the log2 fold change was 0.167.

As for NMD3 (UniProt Q96D46), the log2 fold change was 0.009.

Consider NDUFS8 (UniProt O00217), for which the log2 fold change was 0.039.

NOP2 isoform 4 (UniProt P46087): the log2 fold change is -0.045.

For NEU1 (UniProt Q99519), the log2 fold change is 0.003.

Consider MRPS31 (UniProt Q92665), for which the log2 fold change was -0.004.

Take NCAPD2 (UniProt Q15021): the log2 fold change is 0.024.

For MLX (UniProt Q9UH92), the log2 fold change was 0.032.

As for NFE2 (UniProt Q16621), the log2 fold change was -0.002.

Compound in another experiment: C1=CC2=NC=CN=C2C=C1/C=C/3\C(=O)NC(=O)S3
The description is as above. The method, boiled down:
as §1
On to MNAT1 (UniProt P51948), for which the log2 fold change was 0.008.

Regarding NUDT1 (UniProt P36639), the log2 fold change is -0.032.

Take OGFR (UniProt Q9NZT2): the log2 fold change is -0.157.

Consider MT-ND4 (UniProt P03905), for which the log2 fold change is 0.044.

Consider MTFR1L (UniProt Q9H019), for which the log2 fold change was -0.03.

As for MRPS15 (UniProt P82914), the log2 fold change was 0.064.

For the target NCAPG (UniProt Q9BPX3), the log2 fold change is 0.002.

In the case of MITD1 (UniProt Q8WV92), the log2 fold change was 0.036.

As to NPC1 (UniProt O15118), the log2 fold change was 0.028.

In the case of MRPS12 (UniProt O15235), the log2 fold change is 0.018.

On to MORC3 (UniProt Q14149), for which the log2 fold change was 0.068.

In the case of NRDC isoform 2 (UniProt O43847), the log2 fold change is 0.024.

As to NARS2 (UniProt Q96I59), the log2 fold change was -0.004.

MSTO1 (UniProt Q9BUK6): the log2 fold change was 0.007.

NECTIN2 (UniProt Q92692): the log2 fold change is 0.008.

For the target NEDD4L (UniProt Q96PU5), the log2 fold change was 0.035.

On to NA, A0A0B4J2A0, for which the log2 fold change is 0.038.

Consider NUCKS1 (UniProt Q9H1E3), for which the log2 fold change was 0.

For the target MRPS9 (UniProt P82933), the log2 fold change was 0.04.

In the case of NFYC (UniProt Q13952), the log2 fold change was 0.007.

Take MTMR14 (UniProt Q8NCE2): the log2 fold change is 0.009.

For the target NSMCE2 (UniProt Q96MF7), the log2 fold change was -0.096.

On to NOP53 (UniProt Q9NZM5), for which the log2 fold change was 0.036.

On to MRPL47 (UniProt Q9HD33), for which the log2 fold change is -0.047.

Turning to MRPL50 (UniProt Q8N5N7), the log2 fold change was 0.066.

On to NDUFA4 (UniProt O00483), for which the log2 fold change is 0.072.

For NDUFS4 (UniProt O43181), the log2 fold change is 0.077.

For the target MRPS16 (UniProt Q9Y3D3), the log2 fold change was 0.079.

For NAP1L1 (UniProt P55209), the log2 fold change was 0.066.

In the case of OXA1L (UniProt Q15070), the log2 fold change was 0.021.

On to MSH6 (UniProt P52701), for which the log2 fold change was 0.

Take NMD3 (UniProt Q96D46): the log2 fold change is -0.02.

For NDUFS8 (UniProt O00217), the log2 fold change was 0.027.

For the target NOP2 isoform 4 (UniProt P46087), the log2 fold change is 0.272.

Regarding NEU1 (UniProt Q99519), the log2 fold change was 0.

With MRPS31 (UniProt Q92665), the log2 fold change was 0.023.

For the target NCAPD2 (UniProt Q15021), the log2 fold change is 0.04.

As for MLX (UniProt Q9UH92), the log2 fold change was -0.094.

On to NFE2 (UniProt Q16621), for which the log2 fold change is 0.158.
